Test results taken from PubChem BioAssay (Tox21).
Records with an inconclusive call do not appear. Activity calls are given as the source filed them. Unless noted, calls follow the shape of the dose curve; as a rule, active = well fitted curve in the direction sought with a large enough effect in the repeat runs; inconclusive = weak or mixed curves; inactive = no such curve, though single readings can be large; an effect the other way counts as inactive or inconclusive.

Assays:
[1] = qHTS assay to identify small molecule antagonists of the estrogen receptor alpha (ER-alpha) signaling pathway using the BG1 cell line in the presence of 0.1 nM 17-beta-estradiol - cell viability counter screen (AID 1259241); also: nearly all actives have a fitted effect of over 40% in size
Procedure, shortened: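 Cells were plated and left 24 hr, compounds in DMSO were pinned in, 17beta-estradiol was added to 0.1 nM final, and after 22 hr CellTiter-Fluor reagent was added for 30 min before fluorescence was read.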

[2] = qHTS assay to identify small molecule antagonists of the androgen receptor (AR) signaling pathway using the MDA cell line in the presence of 0.5 nM R1881 - cell viability counter screen (AID 1259242); also: nearly all actives have a fitted effect of over 45% in size
Procedure, shortened: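 R1881 at 0.5 nM final stimulated MDA-kb2 cells during 16 hr compound treatment at 37C. Cytotoxicity read: CellTiter-Fluor fluorescence after 30 min.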

[3] = target: Estrogen receptor (Homo sapiens) (UniProt P03372); assay: qHTS assay to identify small molecule antagonists of the estrogen receptor alpha (ER-alpha) signaling pathway using the BG1 cell line in the presence of 0.1 nM 17-beta-estradiol (AID 1259244); also: nearly all actives have a fitted effect of over 50% in size
Procedure, shortened: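 VM7Luc4E2; 4xERE-luciferase; 0.1 nM E2 final; 22 h co-incubation, 37C; ONE-Glo luminescence after 30 min at room temperature.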

[4] = qHTS assay to identify small molecule HDAC inhibitors - cell viability counter screen (AID 1259365); also: series mostly up to about 92 µM; nearly all actives have a fitted effect of over 50% in size
Procedure, shortened: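 Counter screen in wild-type HCT-116 cells: compounds dissolved in DMSO are pin-transferred onto overnight-plated cells and left 2hr at 37C. ATP-based CellTiter-Glo luminescence then measures viable cells.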

[5] = qHTS assay to identify small molecule agonists of the sonic hedgehog signaling (Shh) pathway - cell viability counter screen (AID 1259366); also: nearly all actives have a fitted effect of over 50% in size; also: potency is read from the fitted curve at half-maximal effect
Procedure, shortened: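 Cells are plated at 2,000 per well and left 4hr at 37C, 5% CO2 before compound addition. After 23hr of treatment, CellTiter-Fluor reagent is added for 1hr at 37C and fluorescence is measured.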

[6] = qHTS assay to identify small molecule antagonists of the sonic hedgehog signaling (Shh) pathway - cell viability counter screen (AID 1259367); also: nearly all actives have a fitted effect of over 55% in size; also: potency is read from the fitted curve at half-maximal effect
Procedure, shortened: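 Using CellTiter-Fluor, viability of Gli1-Luc reporter 3T3 cells is read by fluorescence in the wells used for the Shh luciferase assay. Treatment lasts 23 hr with conditioned medium, then reagent 1 hr at 37C.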

[7] = qHTS assay to identify small molecule agonists of the sonic hedgehog signaling (Shh) pathway (AID 1259368; calls by dose curve;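 also: NIH/3T3-derived 3T3Gli1-Luc cells carrying a stable Gli1-driven firefly luciferase reporter; series mostly up to about 92 µM; nearly all actives have a fitted effect of over 15% in size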)
Procedure, shortened: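 Mouse fibroblast (NIH/3T3) reporter cells with stably integrated Gli1-Luc were treated 24 hr with compound; firefly luciferase luminescence served as the read-out.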

[8] = qHTS assay to identify small molecule antagonists of the sonic hedgehog signaling (Shh) pathway (AID 1259369; calls by dose curve; also: nearly all actives have a fitted effect of over 45% in size; also: potency is read from the fitted curve at half-maximal effect)
Procedure, shortened: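 Conditioned medium drives Shh signalling in 3T3Gli1-Luc cells; compounds in DMSO co-applied, 24hr at 37 C, then luciferase luminescence.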

[9] = qHTS assay to identify small molecule agonists of the androgen receptor (AR) signaling pathway in the presence of an antagonist - cell viability counter screen (AID 1259379);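 also: MDA-kb2 human breast cancer cells carrying an MMTV luciferase reporter; series mostly up to about 92 µM; nearly all actives have a fitted effect of over 25% in size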
Procedure, shortened: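 A CellTiter-Fluor read-out measured viability of MDA-kb2 reporter cells (MMTV promoter with AR and GR response elements). Treatment: nilutamide 3.0uM final with compounds at 15 concentrations, 16 hr, 37C, 0% CO2.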

[10] = qHTS assay to identify small molecule agonists of the estrogen receptor beta (ER-beta) signaling pathway - cell viability counter screen (AID 1259380); also: nearly all actives have a fitted effect of over 30% in size
Procedure, shortened: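 Cells used were ER-beta-UAS-bla HEK293T in medium with 2% charcoal-stripped FBS. They were treated for 16 hr at 37C. Viability came from CellTiter-Glo luminescence.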

[11] = qHTS assay to identify small molecule antagonists of the estrogen receptor beta (ER-beta) signaling pathway - cell viability counter screen (AID 1259382); also: series mostly up to about 92 µM; nearly all actives have a fitted effect of over 55% in size
Procedure, shortened: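 Agonist-stimulated (1nM E2) ER-beta-UAS-bla HEK293T cells are incubated with library compounds for 16 hr at 37C. Cell viability is then assessed in the reporter-assay wells by adding CellTiter-Glo and reading luminescence after 30 min.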

[12] = target: Estrogen receptor (Homo sapiens) (UniProt P03372); assay: qHTS assay to identify small molecule agonists of the estrogen receptor alpha (ER-alpha) signaling pathway in the presence of an antagonist (AID 1259383; calls by dose curve; also: top concentration of the series differs between compounds; nearly all actives have a fitted effect of over 15% in size)
Procedure, shortened: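 Using VM7Luc4E2 cells seeded 24hr before treatment, antagonist ICI-182,780 (10.0nM final) was added, followed by compounds at 15 concentrations. Plates incubated 22hr; ONE-Glo luminescence quantified reporter activity.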

[13] = qHTS assay to identify small molecule agonists or antagonists of the thyroid stimulating hormone receptor (TSHR) signaling pathway - wild type cell line counter screen (AID 1259384; calls by dose curve)
Procedure, shortened: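 Counter screen in untransfected Hek293: compounds (15-point titration, triplicate) plus phosphodiesterase inhibitor Ro20-1724 added after 18 h plating; 30 min RT. Intracellular cAMP via competitive d2/cryptate immunoassay, 1 h incubation.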

[14] = target: Thyrotropin receptor (Homo sapiens) (UniProt P16473); assay: qHTS assay to identify small molecule antagonists of the thyroid stimulating hormone receptor (TSHR) signaling pathway (AID 1259385; calls by dose curve; also: nearly all actives have a fitted effect of over 20% in size)
Procedure, shortened: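 Antagonist mode: compound-treated TSHR-expressing HEK293 cells were stimulated with 1.5 ng/mL TSH (final) in presence of Ro20-1724 for 30 min at RT. HTRF cAMP detection after 1 h; each compound tested at 15 concentrations, triplicate.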

[15] = qHTS assay to identify small molecule HDAC inhibitors (AID 1259364);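 also: wild-type HCT-116 cells with endogenous class I/II HDAC activity; top concentration of the series differs between compounds; nearly all actives have a fitted effect of over 45% in size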
Procedure, shortened: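 Relative class I and II HDAC activity is taken from the luminogenic signal in HCT-116 cells, with compound exposure 2 hr and reagent development 30 min at room temperature.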

[16] = target: Estrogen receptor beta (Homo sapiens) (UniProt Q92731); assay: qHTS assay to identify small molecule agonists of the estrogen receptor beta (ER-beta) signaling pathway (AID 1259377; active = well fitted activation curve with a large enough effect in the signal ratio in the repeat runs, not every such curve was filed as active; the % refers to the signal ratio)
Procedure, shortened: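 Agonist mode cell assay in GripTite HEK293T cells expressing an ER-beta fusion that drives beta-lactamase from an Upstream Activator Sequence; 16 hr compound exposure at 37C, then 2 h LiveBLAzer B/G FRET substrate at room temperature, fluorescence read-out.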

[17] = target: Estrogen receptor beta (Homo sapiens) (UniProt Q92731); assay: qHTS assay to identify small molecule antagonists of the estrogen receptor beta (ER-beta) signaling pathway (AID 1259378; active = well fitted inhibition curve with a large enough effect in the signal ratio in the repeat runs, not every such curve was filed as active; the % refers to the signal ratio)
Procedure, shortened: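 Antagonist mode: compounds added to beta-lactamase reporter HEK293T ER-beta-UAS cells stimulated with E2 (1nM final), 16 hr at 37C. LiveBLAzer B/G FRET substrate, 2 hours room temperature, fluorescence read-out.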

[18] = qHTS assay to identify small molecule phospholipidosis (PLD) inducers (AID 1259344; active = well fitted curve in the direction sought with a large enough effect; an effect the other way counts as inactive or inconclusive)
Procedure, shortened: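 Fluorescent phospholipid staining (LipidTOX Red) measured by automated microscopy in fixed HepG2 cells after 24 h treatment; nuclei counterstained with Hoechst 33342; amiodarone as reference inducer.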

[19] = target: Androgen receptor (Homo sapiens) (UniProt P10275); assay: qHTS assay to identify small molecule agonists of the androgen receptor (AR) signaling pathway in the presence of an antagonist (AID 1259381; calls by dose curve; also: nearly all actives have a fitted effect of over 15% in size)
Procedure, shortened: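 Using human MDA-kb2 cells with an MMTV promoter–luciferase construct (AR and GR response elements), agonist activity is scored under 3.0uM nilutamide (final) co-treatment; 16hr incubation, 37C, luminescence readout via ONE-Glo.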

[20] = target: Androgen receptor (Homo sapiens) (UniProt P10275); assay: qHTS assay to identify small molecule antagonists of the androgen receptor (AR) signaling pathway using the MDA cell line in the presence of 0.5 nM R1881 (AID 1259243); also: nearly all actives have a fitted effect of over 50% in size
Procedure, shortened: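 We exposed MDA-kb2 cells to compounds under 0.5 nM R1881 stimulation for 16 hr at 37C and quantified MMTV-driven luciferase by luminescence.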

Measured: Potency

Sequence of Estrogen receptor beta (Homo sapiens) (Q92731 whole entry, looked up, the tested form may be a part): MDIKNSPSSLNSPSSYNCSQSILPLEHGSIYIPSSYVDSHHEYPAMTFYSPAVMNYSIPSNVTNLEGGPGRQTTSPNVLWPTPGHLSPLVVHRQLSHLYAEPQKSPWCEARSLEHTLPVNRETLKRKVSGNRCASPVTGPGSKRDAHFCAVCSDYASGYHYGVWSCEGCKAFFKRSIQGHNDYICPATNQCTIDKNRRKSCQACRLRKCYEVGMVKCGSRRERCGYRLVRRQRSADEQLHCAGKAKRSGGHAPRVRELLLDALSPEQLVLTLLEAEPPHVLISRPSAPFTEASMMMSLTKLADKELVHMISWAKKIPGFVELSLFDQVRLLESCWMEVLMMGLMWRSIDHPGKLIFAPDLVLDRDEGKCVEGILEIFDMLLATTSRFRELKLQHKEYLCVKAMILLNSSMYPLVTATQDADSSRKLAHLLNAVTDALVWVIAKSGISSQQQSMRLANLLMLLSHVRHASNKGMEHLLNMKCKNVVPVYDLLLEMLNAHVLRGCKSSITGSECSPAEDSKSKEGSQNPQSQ
Sequence of Estrogen receptor (Homo sapiens) (P03372 whole entry, looked up): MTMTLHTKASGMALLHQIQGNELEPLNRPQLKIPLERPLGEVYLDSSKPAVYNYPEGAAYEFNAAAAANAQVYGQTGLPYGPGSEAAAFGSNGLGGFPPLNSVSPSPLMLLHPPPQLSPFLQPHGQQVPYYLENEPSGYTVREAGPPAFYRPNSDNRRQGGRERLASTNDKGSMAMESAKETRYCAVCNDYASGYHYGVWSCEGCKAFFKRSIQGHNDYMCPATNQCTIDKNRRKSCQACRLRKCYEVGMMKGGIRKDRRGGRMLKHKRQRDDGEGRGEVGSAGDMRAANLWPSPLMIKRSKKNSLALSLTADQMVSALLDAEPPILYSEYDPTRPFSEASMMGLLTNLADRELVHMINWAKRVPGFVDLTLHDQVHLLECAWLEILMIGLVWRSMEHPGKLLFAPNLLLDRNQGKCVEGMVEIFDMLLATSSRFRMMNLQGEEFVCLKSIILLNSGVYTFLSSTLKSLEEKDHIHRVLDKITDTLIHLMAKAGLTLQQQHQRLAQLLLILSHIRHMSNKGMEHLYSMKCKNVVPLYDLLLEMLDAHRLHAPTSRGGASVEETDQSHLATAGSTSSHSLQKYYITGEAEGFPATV
Sequence of Androgen receptor (Homo sapiens) (P10275 whole entry, looked up): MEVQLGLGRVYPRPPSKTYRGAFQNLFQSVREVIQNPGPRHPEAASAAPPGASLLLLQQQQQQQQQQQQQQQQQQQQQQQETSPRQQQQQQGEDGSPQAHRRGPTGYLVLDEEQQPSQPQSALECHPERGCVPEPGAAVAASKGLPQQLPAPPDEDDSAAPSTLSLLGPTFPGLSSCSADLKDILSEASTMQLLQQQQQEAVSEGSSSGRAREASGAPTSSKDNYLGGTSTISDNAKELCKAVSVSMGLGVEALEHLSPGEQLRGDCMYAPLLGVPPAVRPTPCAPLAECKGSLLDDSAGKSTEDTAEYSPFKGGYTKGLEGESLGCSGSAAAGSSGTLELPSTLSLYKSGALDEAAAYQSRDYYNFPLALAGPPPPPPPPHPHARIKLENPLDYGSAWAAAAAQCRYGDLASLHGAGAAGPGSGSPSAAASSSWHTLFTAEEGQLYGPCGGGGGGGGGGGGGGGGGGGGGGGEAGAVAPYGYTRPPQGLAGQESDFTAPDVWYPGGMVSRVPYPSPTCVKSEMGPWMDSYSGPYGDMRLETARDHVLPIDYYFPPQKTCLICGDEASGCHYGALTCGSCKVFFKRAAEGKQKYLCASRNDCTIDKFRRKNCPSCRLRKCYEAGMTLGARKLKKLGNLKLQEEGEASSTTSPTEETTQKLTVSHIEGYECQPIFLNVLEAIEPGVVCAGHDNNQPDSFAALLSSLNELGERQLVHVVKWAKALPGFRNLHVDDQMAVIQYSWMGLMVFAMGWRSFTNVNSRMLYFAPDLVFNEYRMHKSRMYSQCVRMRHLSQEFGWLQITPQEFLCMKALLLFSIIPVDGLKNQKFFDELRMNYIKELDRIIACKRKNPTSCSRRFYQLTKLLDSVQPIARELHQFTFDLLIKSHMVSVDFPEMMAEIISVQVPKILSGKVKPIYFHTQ
Sequence of Thyrotropin receptor (Homo sapiens) (P16473 whole entry, looked up): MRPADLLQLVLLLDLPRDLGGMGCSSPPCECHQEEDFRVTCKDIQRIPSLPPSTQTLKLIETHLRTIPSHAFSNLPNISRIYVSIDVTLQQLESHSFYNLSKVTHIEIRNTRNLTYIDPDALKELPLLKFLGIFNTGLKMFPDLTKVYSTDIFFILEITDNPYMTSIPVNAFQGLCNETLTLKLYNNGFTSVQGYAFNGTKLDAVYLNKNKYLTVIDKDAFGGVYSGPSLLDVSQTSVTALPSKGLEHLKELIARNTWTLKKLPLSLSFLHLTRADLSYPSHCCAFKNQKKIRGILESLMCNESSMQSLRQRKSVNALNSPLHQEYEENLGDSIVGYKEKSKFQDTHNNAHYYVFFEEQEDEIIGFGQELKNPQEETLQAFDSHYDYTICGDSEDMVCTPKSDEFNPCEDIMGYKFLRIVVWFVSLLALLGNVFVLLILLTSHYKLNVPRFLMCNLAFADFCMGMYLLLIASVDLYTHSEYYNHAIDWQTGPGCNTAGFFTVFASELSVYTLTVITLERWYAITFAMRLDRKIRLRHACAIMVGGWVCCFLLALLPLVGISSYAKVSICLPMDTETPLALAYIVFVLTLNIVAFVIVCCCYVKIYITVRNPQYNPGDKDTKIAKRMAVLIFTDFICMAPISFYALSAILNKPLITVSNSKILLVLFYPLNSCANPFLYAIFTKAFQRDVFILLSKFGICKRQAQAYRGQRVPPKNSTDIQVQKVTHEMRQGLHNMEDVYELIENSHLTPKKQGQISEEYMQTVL

Cc1cc(C)nc(Nc2ccccc2)n1
inactive: [1] | [2] | [3] | [4] | [5] | [6] | [7] | [8] | [9] | [10] | [11] | [12] | [13] | [14]

Nc1cc2c3c(c1)C(c1ccccc1)=N[C@@H](NC(=O)c1cccnc1)C(=O)N3CC2
inactive: [1] | [2] | [3] | [15] | [4] | [6] | [7] | [16] | [17] | [9] | [10] | [11] | [13] | [14]

C(CCOCC1CO1)COCC1CO1 (centres undefined)
inactive: [1] | [2] | [3] | [15] | [4] | [6] | [7] | [9] | [10] | [12] | [13] | [14]

CN1C(=S)CN=C(c2ccccc2)c2cc(Cl)ccc21
active: [8] 6.68 µM
inactive: [1] | [2] | [18] | [15] | [4] | [5] | [6] | [7] | [17] | [9] | [10] | [11] | [12] | [13] | [14]

O=C(Cc1ccccc1)OCc1ccccc1
inactive: [1] | [2] | [3] | [4] | [5] | [6] | [7] | [8] | [17] | [9] | [11] | [12] | [13] | [14]

CN1CCN(C(=O)O[C@H]2c3nccnc3C(=O)N2c2ccc(Cl)cn2)CC1
inactive: [1] | [2] | [18] | [15] | [4] | [5] | [6] | [7] | [8] | [16] | [17] | [9] | [10] | [11] | [13] | [14]

Cc1cccc(C#N)c1
inactive: [1] | [2] | [3] | [15] | [4] | [6] | [8] | [17] | [9] | [10] | [11] | [12] | [13] | [14]

ClC(Cl)Br
inactive: [1] | [2] | [3] | [15] | [4] | [6] | [8] | [9] | [10] | [11] | [12] | [13] | [14]

CC(=O)CC(c1ccc(Cl)cc1)c1c(O)c2ccccc2oc1=O (centres undefined)
inactive: [1] | [2] | [3] | [15] | [4] | [6] | [8] | [16] | [17] | [9] | [10] | [11] | [12]

Nc1c(Br)cc([N+](=O)[O-])cc1[N+](=O)[O-]
active: [8] 31 µM
inactive: [1] | [2] | [3] | [15] | [4] | [6] | [7] | [19] | [13] | [14]

CN(C)CCc1ccc(O)cc1
inactive: [1] | [2] | [18] | [15] | [4] | [5] | [6] | [9] | [10] | [11] | [13] | [14]

CN(N=O)C(N)=O
inactive: [1] | [2] | [15] | [4] | [5] | [6] | [7] | [8] | [17] | [9] | [10] | [11]

O=C(CCCN1CCC(n2c(=O)[nH]c3ccccc32)CC1)c1ccc(F)cc1
inactive: [1] | [2] | [18] | [15] | [4] | [6] | [7] | [19] | [11] | [12] | [13]

CSc1nc(N=[N+]=[N-])nc(NC(C)C)n1
inactive: [1] | [2] | [3] | [15] | [4] | [6] | [7] | [9] | [10] | [11] | [13] | [14]

CN1CCC(O)(c2ccc(F)cc2)C(C(=O)c2ccc(F)cc2)C1 (centres undefined)
inactive: [1] | [2] | [18] | [15] | [4] | [5] | [6] | [7] | [8] | [17] | [9] | [10] | [11] | [13] | [14]

COCC(=O)N(c1c(C)cccc1C)N1CCOC1=O
inactive: [1] | [2] | [15] | [4] | [5] | [6] | [7] | [8] | [9] | [10] | [11]

N#CCBr
inactive: [1] | [2] | [3] | [15] | [4] | [6] | [7] | [16] | [17] | [9] | [10] | [11] | [12] | [13] | [14]

CCCCOP(=O)(O)OCCCC
inactive: [2] | [20] | [3] | [15] | [4] | [6] | [7] | [17] | [9] | [10] | [19] | [11] | [12] | [13] | [14]

COc1cc(OC)nc(Oc2cccc(Oc3nc(OC)cc(OC)n3)c2C(=O)O)n1
inactive: [2] | [20] | [15] | [4] | [5] | [6] | [7] | [16] | [17] | [9] | [10] | [19] | [11]

CC1(C(=O)Nc2ccc(O)c(Cl)c2Cl)CCCCC1
inactive: [1] | [2] | [15] | [4] | [7] | [9] | [10] | [11]
active: [5] 43.3 µM | [6] 43.3 µM

N#CC(O)c1ccccc1 (centres undefined)
inactive: [1] | [2] | [15] | [4] | [5] | [6] | [7] | [17] | [9] | [10] | [11] | [13] | [14]

Nc1n[nH]c(N)n1
inactive: [1] | [2] | [15] | [4] | [5] | [6] | [8] | [17] | [10] | [11] | [13] | [14]

Nc1ccccc1Cl
inactive: [2] | [20] | [3] | [15] | [4] | [5] | [6] | [8] | [16] | [17] | [9] | [10] | [19] | [12] | [13] | [14]

CC(C)(C)NCC(O)c1cc(Cl)c(N)c(Cl)c1 (centres undefined)
active: [5] 11.9 µM
inactive: [2] | [20] | [18] | [15] | [4] | [7] | [8] | [16] | [17] | [9] | [10] | [19] | [11] | [14]
